We go through 14 compounds from ChEMBL document CHEMBL5308504, “Tm Shift (DSF) assay results for EUbOPEN Chemogenomics Library” (2023).

SMILES strings stand for the structures.

The experiment deals with Bromodomain-containing protein 4 (Homo sapiens) (UniProt O60885). The following applies: Compound concentration 20.0 uM, Protein concentration 2.0 uM, Result type QC Liability.
One may read the ΔTm as the change in melting temperature against a reference sample. `Cc1nnc2n1-c1sc3c(c1C(c1ccccc1Cl)=NC2)C[C@@H](C(=O)N1CCOCC1)C3`: the ΔTm was found to be 1.2 °C.

Regarding `OCC1OC(n2cnc3cc(Cl)c(Cl)cc32)C(O)C1O` (centres undefined), the ΔTm is 0.7 °C. Regarding `Cn1ncc(-c2nc(N[C@H]3CC[C@H](N)CC3)ncc2Cl)c1CC1CC1`, the ΔTm was -0.39 °C. Regarding `COc1nc2ccc([C@@](O)(c3ccc(Cl)cc3)c3cncn3C)cc2c(Cl)c1Cc1ccc(-n2cccn2)cc1`, the ΔTm is -0.83 °C. With `Cc1nnc2n1-c1sc(CCC(=O)N3CCOCC3)cc1C(c1ccccc1Cl)=NC2` the figure was -0.19 °C; with `C=C[C@@]12CCc3cc(O)ccc3[C@H]1CC[C@@]1(C)[C@H]2CC[C@@H]1O`, 0.82 °C; with `CCOP(=O)(OCC)C(=Cc1cc(C(C)(C)C)c(O)c(C(C)(C)C)c1)P(=O)(OCC)OCC`, -3.19 °C.

Consider `CS(=O)(=O)c1ccc(-c2cnc(N)c(C(=O)Nc3ccccc3)n2)cc1`, for which the ΔTm came to 0.79 °C. With `COc1ccc(OC(=O)N(CC(=O)O)Cc2ccc(OCCc3nc(-c4ccccc4)oc3C)cc2)cc1` the figure was -4.38 °C; with `C[C@@H](CO)CCC[C@@H](C)[C@H]1CC[C@H]2[C@@H]3CC=C4C[C@@H](O)CC[C@]4(C)[C@H]3CC[C@]12C`, -3.47 °C. Next, `CCCn1cc(-c2cc(C3C(=O)N(CC)c4ccc(C(F)(F)F)cc4N(c4ccccc4)C3=O)cc(OC)c2O)cn1` (centres undefined): 1.56 °C; `Cc1ccc2c(N)c(C(=O)NC3CCc4cc(N5CC6CCC(C5)N6)ccc4C3)sc2n1` (centres undefined): -0.53 °C. With `C[C@H](CCC(=O)O)[C@H]1CC[C@H]2[C@@H]3CC[C@@H]4C[C@H](O)CC[C@]4(C)[C@H]3CC[C@]12C` the figure was -7.72 °C. Turning to `COP(=O)(CCC(N)C(=O)O)Oc1cccc(CC(=O)O)c1` (centres undefined), the ΔTm was -0.52 °C.
